Most compounds without a hit are left out; they make up all but 1.1% or so of the library.
HTR5A ag = HTR5A agonism, opioid heterodimer counter-screen. HTR5A agonist assay, luminescence, cell-based. P47898. 0.61% of 340,000 active. activation, % at 9.3 µM. AID 504692; in the data active = activation mostly above about 9.5%, no sharp cut-off; inactive = mostly below about 7.6%;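 also: 0% = cells with vehicle only and 100% = reference agonist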
MOR-DOR inv ag = inverse agonist of human OPRM1-OPRD1 heterodimerization; P35372+P41143; cell-based MOR-DOR heterodimer luminescence, inverse agonism; inhibition, % at 9.3 µM; 0.21% of 340,000 active; AID 504357; in the data active = inhibition above about 22%, passing the limit was not always enough;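 also: 0% = cells with DMSO and 100% = wells without cells with DMSO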
Target sequence (P35372 whole entry, looked up): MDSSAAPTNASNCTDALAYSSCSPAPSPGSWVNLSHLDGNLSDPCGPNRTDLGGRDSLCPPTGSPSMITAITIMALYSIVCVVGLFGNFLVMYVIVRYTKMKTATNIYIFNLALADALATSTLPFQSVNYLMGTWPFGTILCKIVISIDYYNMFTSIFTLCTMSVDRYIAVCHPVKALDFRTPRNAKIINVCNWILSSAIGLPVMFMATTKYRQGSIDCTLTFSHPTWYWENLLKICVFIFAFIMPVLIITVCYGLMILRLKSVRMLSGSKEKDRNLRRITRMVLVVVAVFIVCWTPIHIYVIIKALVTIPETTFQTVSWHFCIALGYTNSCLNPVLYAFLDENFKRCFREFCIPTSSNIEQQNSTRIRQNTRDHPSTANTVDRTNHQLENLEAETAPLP
Target sequence (P41143 whole entry, looked up): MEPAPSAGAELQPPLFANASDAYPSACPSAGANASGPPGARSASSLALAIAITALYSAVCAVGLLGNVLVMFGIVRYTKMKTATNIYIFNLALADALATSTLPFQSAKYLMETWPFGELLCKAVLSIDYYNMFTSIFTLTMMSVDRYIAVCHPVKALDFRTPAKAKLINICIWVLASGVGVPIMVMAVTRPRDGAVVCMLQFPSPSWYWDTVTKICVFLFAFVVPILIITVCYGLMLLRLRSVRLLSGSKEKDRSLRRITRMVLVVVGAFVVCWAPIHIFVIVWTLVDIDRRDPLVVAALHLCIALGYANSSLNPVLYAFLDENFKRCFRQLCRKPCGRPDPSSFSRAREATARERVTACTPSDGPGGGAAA
MOR-DOR ag-1 = agonists of human mu-delta opioid receptor heterodimerization; 0.3% of 340,000 active; AID 504326; P35372+P41143; activation, % at 9.3 µM; cells, OPRM1-OPRD1 heterodimerization, luminescence;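 also: 0% = vehicle-treated cells and 100% = reference agonist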
HTR5A inv ag = HTR5A inverse agonism, opioid heterodimer counter-screen; P47898; HTR5A cell line, luminescence; inhibition, % at 9.3 µM; 0.083% of 340,000 active; AID 504634; in the data active = inhibition mostly above about 23%, no sharp cut-off; inactive = mostly below about 18%;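 also: 0% = cells with DMSO and 100% = no-cell wells with DMSO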
MOR-DOR ag-2 = opioid heterodimer agonism, HTR5A counter-screen; shares compounds with HTR5A ag; U2OS counter-screen cells, complementation luminescence, 3 h; activation, % at 9.3 µM; 13% of 800 active
HTR5A ag conf = HTR5A (human) agonism, confirmation; 17% of 800 active; shares compounds with HTR5A ag; HTR5A agonist cell assay, luminescence; activation, % at 9.3 µM; in the data active = activation above about 17%;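 also: 0% = cells with vehicle only and 100% = full reference agonist response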
An asterisk follows results filed as active. Rule as the data show it, unless noted: active = activation above about 18%; inactive = the rest.

`CCCCc1ccc2[nH]cc(CCN)c2c1` gave HTR5A ag 97*, MOR-DOR inv ag -31, MOR-DOR ag-1 5, HTR5A inv ag -231, MOR-DOR ag-2 -2 and HTR5A ag conf -7.
For CC(=NCCc1c[nH]c2ccccc12)c1c(O)n(Cc2ccccc2)c(=O)[nH]c1=O the results were HTR5A ag 8, MOR-DOR inv ag 4, MOR-DOR ag-1 -1 and HTR5A inv ag -82.
For CC1NC(=O)NC(=O)C1Br (centres undefined) the results were HTR5A ag 0, MOR-DOR inv ag 12, MOR-DOR ag-1 -2 and HTR5A inv ag -1.
Screening CCC(=NCCc1c[nH]c2ccccc12)c1c(O)n(C)c(=O)n(C)c1=O returned HTR5A ag 40*, MOR-DOR inv ag -7, MOR-DOR ag-1 1, HTR5A inv ag -124, MOR-DOR ag-2 1 and HTR5A ag conf 1.
Cc1cccc(CSc2nc3c(cc2C#N)CN(C)CC3)c1 was read as HTR5A ag 20*, MOR-DOR inv ag 18, MOR-DOR ag-1 -3, HTR5A inv ag -51, MOR-DOR ag-2 0 and HTR5A ag conf 0.
Screening CC(N)Cc1c[nH]c2ccc(Cl)cc12 (centres undefined) returned HTR5A ag 2, MOR-DOR inv ag 12, MOR-DOR ag-1 -2 and HTR5A inv ag -42.
Screening CP(=O)(Nc1ccccc1)C(Cl)(Cl)Cl (centres undefined) returned HTR5A ag -5, MOR-DOR inv ag 14, MOR-DOR ag-1 -3 and HTR5A inv ag 30.
`Fc1ccccc1CNCCc1c[nH]c2ccccc12` gave HTR5A ag 25*, MOR-DOR inv ag 9, MOR-DOR ag-1 -2, HTR5A inv ag -88, MOR-DOR ag-2 2 and HTR5A ag conf 39*.
Screening CCCCC/C(=N/O)c1c(C)[nH]c2ccccc12 returned HTR5A ag 15*, MOR-DOR inv ag -32, MOR-DOR ag-1 6, HTR5A inv ag -40, MOR-DOR ag-2 4 and HTR5A ag conf 2.
`NCCc1c[nH]c2ccc(OCc3ccccc3)cc12` gave HTR5A ag 33*, MOR-DOR inv ag 0, MOR-DOR ag-1 0, HTR5A inv ag -86, MOR-DOR ag-2 0 and HTR5A ag conf 1.
`COc1ccc2[nH]cc(CCN=C(N)N)c2c1` gave HTR5A ag 6, MOR-DOR inv ag 0, MOR-DOR ag-1 0 and HTR5A inv ag -15.
`CCCN(CCC)C1CCc2cccc(O)c2C1` (centres undefined) gave HTR5A ag 46*, MOR-DOR inv ag 10, MOR-DOR ag-1 -2, HTR5A inv ag -146, MOR-DOR ag-2 1 and HTR5A ag conf 56*.
For CCC(=O)OC1(c2ccccc2)C(C)CN(C)CC1C (centres undefined) the results were HTR5A ag -3, MOR-DOR inv ag -9, MOR-DOR ag-1 2 and HTR5A inv ag -3.
`CN1C[C@H](CO)C=C2c3cccc4[nH]cc(c34)C[C@H]21` gave HTR5A ag 60*, MOR-DOR inv ag -22, MOR-DOR ag-1 4, HTR5A inv ag 13, MOR-DOR ag-2 11 and HTR5A ag conf 2.
CN1CC=C(c2c[nH]c3ccccc23)CC1 was read as HTR5A ag 23*, MOR-DOR inv ag 6, MOR-DOR ag-1 -1, HTR5A inv ag -70, MOR-DOR ag-2 -2 and HTR5A ag conf -1.
Screening CCCN(CCC)C1CCc2ccc(O)cc2C1 (centres undefined) returned HTR5A ag 35*, MOR-DOR inv ag -9, MOR-DOR ag-1 2, HTR5A inv ag -139, MOR-DOR ag-2 31* and HTR5A ag conf 1.
Screening O=C(O)[C@H]1NC[C@H]2C[C@H]21 returned HTR5A ag 0, MOR-DOR inv ag 9, MOR-DOR ag-1 -2 and HTR5A inv ag 0.
Cc1cccc(-n2c(O)c(C)c(=O)[nH]c2=S)c1 was read as HTR5A ag -2, MOR-DOR inv ag -2, MOR-DOR ag-1 0 and HTR5A inv ag 5.
CCC(=NCCc1c[nH]c2ccccc12)c1c(O)n(-c2ccc(C)cc2)c(=O)[nH]c1=O was read as HTR5A ag 19*, MOR-DOR inv ag 2, MOR-DOR ag-1 0, HTR5A inv ag -113, MOR-DOR ag-2 0 and HTR5A ag conf -8.
`Clc1cccc(CNCCc2ccc3c(c2)OCO3)c1` gave HTR5A ag -5, MOR-DOR inv ag -11, MOR-DOR ag-1 2 and HTR5A inv ag 19.
For Clc1ccc(C(c2ccccc2)c2ncc[nH]2)cc1 (centres undefined) the results were HTR5A ag 3, MOR-DOR inv ag 15, MOR-DOR ag-1 -3 and HTR5A inv ag -1.
`CCOCCCNC(=O)CN1C2CCC1CC(O)(c1ccc(OC)cc1)C2` (centres undefined) gave HTR5A ag -5, MOR-DOR inv ag 7, MOR-DOR ag-1 -1 and HTR5A inv ag 9.
Screening CC(Cc1ccccc1)NC(=O)Cc1ccc(N(C)C)cc1 (centres undefined) returned HTR5A ag 1, MOR-DOR inv ag 6, MOR-DOR ag-1 -1 and HTR5A inv ag 27.

Screening results from PubChem.
